From PubChem BioAssay AID488975 (Johns Hopkins Ion Channel Center, 2010)
Out of some 310,000 compounds screened, about 2,600 (0.84%) were called active.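 How the source made its calls: active means B-score over 3 SD under the library average, and starting fluorescence ratio not unusually high; inactive means the rest.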 For the sample, actives were picked, then their nearest neighbours and some compounds at random.

target: High affinity choline transporter 1 (Homo sapiens) (UniProt Q9GZV3); test: inhibits the human high affinity choline transporter (AID 488975); conditions: CHT-expressing cells, membrane potential dye, choline response, at 10 µM; active compounds read low;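 on B-score: choline stimulus applied at its EC90 after an EC20 pre-addition; B-score computed on integrated fluorescence ratio after choline addition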
Sequence (Q9GZV3 whole entry, looked up): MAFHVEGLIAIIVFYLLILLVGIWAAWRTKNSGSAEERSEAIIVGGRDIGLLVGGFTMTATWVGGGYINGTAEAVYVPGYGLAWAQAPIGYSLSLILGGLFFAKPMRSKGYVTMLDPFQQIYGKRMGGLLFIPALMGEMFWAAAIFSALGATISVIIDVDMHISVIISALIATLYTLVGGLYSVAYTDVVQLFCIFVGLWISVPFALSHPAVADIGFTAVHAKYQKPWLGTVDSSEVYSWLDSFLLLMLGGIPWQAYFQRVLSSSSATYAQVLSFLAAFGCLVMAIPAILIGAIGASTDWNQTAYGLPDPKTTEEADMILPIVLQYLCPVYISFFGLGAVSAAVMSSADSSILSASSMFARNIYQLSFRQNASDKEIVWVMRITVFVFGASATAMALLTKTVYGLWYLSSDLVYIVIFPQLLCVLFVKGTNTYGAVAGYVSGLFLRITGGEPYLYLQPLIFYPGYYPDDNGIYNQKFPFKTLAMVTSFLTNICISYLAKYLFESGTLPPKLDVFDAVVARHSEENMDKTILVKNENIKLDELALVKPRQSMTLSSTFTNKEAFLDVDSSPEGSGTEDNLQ

B-score, inactive:
COc1ccc(Cl)cc1NC(=O)CN(C)C(=O)c1cc(-c2cccs2)nn1-c1ccccc1
C=CCOc1cccc(C2C(C(=O)c3ccc(C)o3)=C(O)C(=O)N2CCCn2ccnc2)c1 (stereo not given)
COc1ccc(C(=O)Nc2ccc(CN3CCOCC3)cc2)cc1
O=C(Nc1ccccc1-c1nc2ccccc2[nH]c1=O)c1cccs1
O=C(Cc1ccc(S(=O)(=O)N2CCOCC2)s1)NCCOc1ccccc1F
Cc1noc(C)c1CSCC(=O)Nc1ccc(Br)cc1Cl
COc1ccc(C(=O)C2CCCN(C(=O)c3ccc(OC)o3)C2)c(C)c1 (stereo not given)
CCOC(=O)[C@H]1[C@H]2COc3ccc(Cl)cc3[C@@H]2N2C(=O)c3cc(C)ccc3NC(=O)[C@@]12C
CCC(CC)C(=O)N1CC(=O)Nc2ccc(Br)cc2C1c1ccccc1 (stereo not given)
COC(=O)c1cc2occc2n1Cc1nc(-c2ccccc2C)oc1C
COc1cccc(NC(=O)CSc2nccn(-c3ccc4c(c3)OCCO4)c2=O)c1
COc1ccc(C(=NN)c2ccc(OC)cc2)cc1
Cc1ccccc1N1CC(C(=O)Nc2ccc(S(=O)(=O)N3CCCC3)cc2)CC1=O (stereo not given)
C=CCNc1cnn(-c2ccc(C)cc2)c(=O)c1Cl
COc1ccc2oc(C(=O)N(CC(C)C)C3CCS(=O)(=O)C3)c(C)c2c1 (stereo not given)
Cc1ccc(N2CC(C(=O)N3CCC4(CC3)CC(=O)c3ccccc3O4)CC2=O)cc1C (stereo not given)
CS(=O)(=O)N1CCN(c2ccc(C(=O)NC3C4CC5CC(C4)CC3C5)cc2[N+](=O)[O-])CC1 (stereo not given)
O=[N+]([O-])c1ncc(Br)cc1Nc1ccccc1
O=C(c1ccc(F)c(S(=O)(=O)N2CCOCC2)c1)N(CCc1ccccc1)Cc1ccccc1
CN(CC(=O)NCc1cccnc1)S(=O)(=O)c1cc(Cl)ccc1Cl
Cc1ccc(-c2cc(=O)[nH]c(NCc3ccccc3)n2)cc1
O=C1[C@H]2[C@@H](c3ccc(Cl)cc3)N3C(=O)N(c4cccc(F)c4)C(=O)[C@@]3(Cc3ccccc3)[C@H]2C(=O)N1C1CCCCC1
C/C(=N\OCC(=O)O)c1ccc(Cl)cc1
CCN(CC)CCC(c1cc(OC)c(OC)c(OC)c1)c1c(OC)cc(OC)c2c(-c3ccccc3)cc(=O)oc12 (stereo not given)
COc1ccc(S(=O)(=O)N2CCCC2CNC(=O)C(=O)NC2CC2)cc1 (stereo not given)
O=C(CCNC(=O)c1ccc(Br)cc1)NCCCc1ccccc1
Cc1cc(C)n(-c2cc(Oc3ccccc3)ncn2)n1
COc1ccc2sc(N(CCCN(C)C)C(=O)c3ccc(S(=O)(=O)N(C)C4CCCCC4)cc3)nc2c1
Cc1cc(C)c(S(=O)(=O)N2CCCC2CNC(=O)c2ccc3c(c2)OCO3)c(C)c1 (stereo not given)
COc1ccc(Cl)cc1CSc1ncn[nH]1
CN(C(=O)c1cc2c(=O)n3ccccc3nc2s1)C1CCCCC1
CCC(C)Sc1nnc(-c2c[nH]c3ccccc23)n1CCOC (stereo not given)
O=C(OCCOCn1cc(Br)c(=O)[nH]c1=O)c1ccccc1
O=C(c1cc(-c2ccco2)nc2ccccc12)N(Cc1nnc(-c2ccc(Cl)cc2)o1)C1CC1
O=C(NCC(c1ccco1)N1CCc2ccccc21)c1cccc(F)c1 (stereo not given)
CCOC(=O)N1CCN(C(=O)C2CCN(S(=O)(=O)c3cc(Cl)ccc3OCC)CC2)CC1
CC1C(=O)N2CCCc3cc(S(=O)(=O)NCc4ccc(F)cc4)cc1c32 (stereo not given)
CC(C)CN(C(=O)c1ccc2c(c1)OCO2)C1CCS(=O)(=O)C1 (stereo not given)
Cc1c2cnn(CC(=O)NCCCN3CC(C)CC(C)C3)c(=O)c2c(C)n1Cc1ccc(Cl)cc1 (stereo not given)
Cc1ccc(C)c(OCCC(=O)Nc2cccc(S(=O)(=O)N3CCCC3)c2)c1
Cc1occc1C(=O)N/N=C/c1ccc(-c2cccc([N+](=O)[O-])c2)o1
CCOC(=O)c1nnn2c3ccccc3c(=O)n(C)c12
S=C(Nc1cccc(Cl)c1)Nc1ccc2c(c1)OCCO2
O=C(CC(Cc1ccccc1)C(=O)O)NCCc1ccc2c(c1)OCO2 (stereo not given)
O=[N+]([O-])c1ccc(O)c(/C=N/Nc2ccccc2[N+](=O)[O-])c1
CC(C)C[C@H](CO)Nc1nc(N(C)c2cccc(Cl)c2)c2ncn(C(C)C)c2n1
Cc1c(NC(=S)Nc2ccccc2)c(=O)n(-c2ccccc2)n1C
Cc1ccc(CSCC(N)C(=O)O)cc1 (stereo not given)
CC(=O)C1C(c2ccc(Cl)cc2)NC(=O)NC1(O)C(F)(F)F (stereo not given)
OCCCNc1nccc(-c2cc(Nc3cccc(Cl)c3)ncn2)n1
O=C(Nc1ccc2nc3n(c(=O)c2c1)CCCC3)c1ccc(Cl)nc1
O=C(Nc1ncccc1O)c1ccc(C(=O)c2ccccc2)cc1
CCCCN(C(=O)CSCC(=O)Nc1ccc(OC)cc1)c1c(N)n(CCC)c(=O)[nH]c1=O
Cc1ccn2c(=O)c(NC(=O)c3cccc4ccccc34)c(C)nc2c1
CCCCCCCNC(=O)C1(CC2CC(c3cccc(Br)c3)=NO2)CCN(C(=O)c2cc(OCC)c(OCC)c(OCC)c2)CC1 (stereo not given)
Cc1ccc(OCC(=O)OC(C)CN(C)Cc2ccccc2)cc1 (stereo not given)
CCOc1ccc(NS(=O)(=O)c2ccc(C(=O)NCC(c3ccccc3OC)N3CCCC3)cc2)cc1 (stereo not given)
Cc1cc(C)c(-c2c(O)c3ccccc3n(C)c2=O)c(C)c1
Cc1onc(-c2ccccc2Cl)c1C(=O)N(Cc1ccc(N(C)C)cc1)C(C)C
O=C(O)c1ccc(S(=O)(=O)N2CCC(Cc3ccccc3)CC2)cc1
COc1ccc(S(=O)(=O)N2CCCCC2)cc1NC(=O)C1CC(=O)N(c2ccc3c(c2)OCCO3)C1 (stereo not given)
CCOc1ccc(CC(=O)Nc2ccc(S(=O)(=O)Nc3cc(C)on3)cc2)cc1OCC
O=C(NNC(=O)c1cc(-c2ccccc2Cl)nc2ccccc12)c1csc(N2CCOCC2)n1
CC1CC(C)CN(S(=O)(=O)c2ccc(C(=O)NN3CCOCC3)cc2)C1 (stereo not given)
Fc1ccccc1COc1cccc2cccnc12
Cc1cccc(CSc2nnc(Cn3c(=O)sc4ccccc43)n2C)c1
Cc1cc(S(=O)(=O)Nc2ccc(C(=O)NCC(c3ccco3)N3CCCC3)cc2)ccc1F (stereo not given)
CCN1C(=O)[C@H]2[C@@H](c3ccc(-c4ccc(F)cc4)cc3)N[C@@](Cc3ccccc3)(C(=O)OC)[C@H]2C1=O
CCOC(=O)N1CCN(C(=O)c2ccccc2SCC(=O)NCC2CCCCC2)CC1
CCN(CC(=O)Nc1c(F)cccc1F)C(=O)c1ccc(-c2ccccc2)cc1
CCOC(=O)C1C(c2ccc(Cl)cc2)NC(=S)NC1(O)C(F)(F)F (stereo not given)
COc1ccc(CCNC(=O)C(=O)NCC2CCCN2S(=O)(=O)c2cccs2)cc1OC (stereo not given)
Nc1nnc(SCn2nnc3ccccc3c2=O)s1
COc1ccccc1C(CNC(=O)c1cccc(NS(=O)(=O)c2ccc(Br)cc2)c1)N(C)C (stereo not given)
O=C(COC(=O)c1cc(S(=O)(=O)N2CCCCC2)ccc1Cl)NCc1ccco1
COc1ccc(-c2ccc3nnc(SCC(=O)Nc4ccc(NC(C)=O)cc4)n3n2)cc1
O=C(NCCCc1ccccc1)C(=O)NCC1OCCN1S(=O)(=O)c1ccccc1 (stereo not given)
CC(=N\NC(=O)c1cc(Br)ccc1O)/C(=N/O)C(=O)Nc1ccccc1
COc1cc(OC)cc(C(=O)NCCCn2ccnc2)c1
O=C(CC1SC(N2CCCC2)=NC1=O)Nc1ccc(C(=O)NCCc2ccc(F)cc2)cc1 (stereo not given)

B-score, active:
Cc1cccc(C)c1NC(=O)c1ccc(CN2CCc3ccccc3C2)cc1 -5.84
COC(=O)c1ccccc1NC(=O)Cn1nc(C(F)(F)F)c2c1CCC2 -5.17
O=C(/C=C/c1cn(-c2ccccc2)nc1-c1ccc2c(c1)OCCO2)NCCCN1CCOCC1 -5.76
CNC(=O)NC(=O)C(C)N1CCN(C/C=C/c2ccccc2)CC1 (stereo not given) -6.91
O=C(Cn1nc(C(F)(F)F)c2c1CCC2)NCc1ccc(F)cc1 -6.14
CC(C)(C)NC(=O)NC(=O)CN1CCC(Cc2ccccc2)CC1 -7.19
CC(=O)N1CCN(S(=O)(=O)c2cccc(C(=O)NC3CCC(C)CC3)c2)CC1 (stereo not given) -4.99
CCS(=O)(=O)C1=NSC2=NC(=O)/C(=C\c3ccc(OS(=O)(=O)c4ccccc4)cc3)C(=N)N21 -7.46
CCCCCCc1ccc(O)cc1O -6.74
O=C(OCC(=O)c1c[nH]c2ccccc12)c1cccc(O)c1 -7.81
COc1nc(OC)nc(N(C)CCO)n1 -12.4
Nc1cc(N2CCCCCC2)c2nonc2c1[N+](=O)[O-] -7.12
CCN(CC)c1ccc(/C=N/NC(=O)c2cnccn2)c(O)c1 -5.95
COc1ccc(C(CNC(=O)c2cccc(NS(=O)(=O)c3ccc(C)c(F)c3)c2)N2CCCC2)cc1 (stereo not given) -5.37
O=C(O)c1ccc(/C=C2\SC(=S)N(NC(=O)c3ccc(Br)cc3)C2=O)cc1 -5.15
Cc1cccnc1NC(=O)c1cccc(S(=O)(=O)N2CCN(c3ccc(F)cc3)CC2)c1 -6.97
CCOC(=O)N1CCN(C(=O)c2ccc(CN(c3ccc(C)c(C)c3)S(C)(=O)=O)cc2)CC1 -6.25
CCc1cc2c(N3CCN(c4nnc(CC)s4)CC3)ncnc2s1 -7.24
Cc1cccc(-n2ncc(Cl)c(Cl)c2=O)c1 -6.46
CCOC(=O)N1CCN(C(=O)C2CCN(c3ncnc4c3sc3cccc(F)c34)CC2)CC1 -5.37
